Reference: the supplement of paper PMC12636033
± gives the standard deviation of the averaged measurements. In all, about 33,000 sequences were measured (“E-score (rank enrichment, -0.5 to 0.5)”: median about -0.0043, highest 2% from about 0.24 on). The sample holds the highest values, similar sequences and a random draw of the others, so the mix is not that of the screen.

System: 2Sp-muMax20 (muMax20 with two 2,6-bis(methyl)pyridine Cys staples)
Experiment: PBM 8-mer E-score (E-score (rank enrichment, -0.5 to 0.5)); higher = stronger preferential binding
Experimental: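 Protein binding microarray (universal PBM chip covering all 10-mers in fixed probe flanks) with chemically synthesized human Max(13-93) bHLH-LZ analogs (not full-length Max) bearing noncanonical residues (hArg, Tha, Aib, Nle at 65) and aromatic Cys staples. Read-out per 8-mer (and its reverse complement): E-score (rank-based enrichment, -0.5 to 0.5) and Z-score of median probe intensity.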

Row | Sequence | PBM 8-mer E-score
1 | CTATTCTA | 0.227 ± 0.043
2 | CCATAGTA | 0.144 ± 0.0076
3 | AATCACAC | 0.236 ± 0.041
4 | CAAAGCTG | 0.0649 ± 0.017
5 | CTTCGAAC | -0.115 ± 0.0046
6 | ACTATACA | 0.236 ± 0.052
7 | ATTATATA | 0.199 ± 0.014
8 | ATCACGCC | 0.192 ± 0.043
9 | AACGTCCA | -0.012 ± 0.044
10 | AACTATAC | 0.114 ± 0.06
11 | AATAGTCA | 0.109 ± 0.0063
12 | ACGCTTTC | -0.00481 ± 0.013
13 | CAGTGGAG | 0.0231 ± 0.066
14 | ATCACGCA | 0.00557 ± 0.0074
15 | CACGTGGA | 0.398 ± 0.033
16 | AGCCTAAT | 0.0715 ± 0.12
17 | ATGCATGC | 0.262 ± 0.048
18 | AACGGTCC | -0.298 ± 0.1
19 | TATATTAA | 0.211 ± 0.059
20 | AATACCTA | 0.244 ± 0.03
21 | CTTGCTAA | -0.0836 ± 0.038
22 | CGAATCAG | -0.0839 ± 0.076
23 | ACACAAAA | 0.172 ± 0.045
24 | CTATTTCA | 0.126 ± 0.099
25 | AACAATTA | 0.246 ± 0.078

Row | Sequence | PBM 8-mer E-score
26 | ACAAGTCG | 0.0191 ± 0.009
27 | TGGTGTAA | 0.135 ± 0.039
28 | AACACATG | 0.224 ± 0.05
29 | AGTAGGGG | 0.24 ± 0.072
30 | AGGTTCTA | -0.106 ± 0.0063
31 | ATCCAGTA | 0.134 ± 0.028
32 | GCCCCTCA | 0.0361 ± 0.077
33 | GCGCGCAA | 0.184 ± 0.057
34 | ATTTTGCA | 0.143 ± 0.086
35 | ACCACCCG | -0.146 ± 0.077
36 | AATATAGT | 0.152 ± 0.037
37 | GTCAATTA | 0.0735 ± 0.075
38 | ATGGGGTA | 0.239 ± 0.05
39 | CACGTGGC | 0.357 ± 0.064
40 | CTCCATAA | 0.0393 ± 0.028
41 | ATGACTTA | 0.0917 ± 0.049
42 | ATGCGTCG | -0.0304 ± 0.0076
43 | AACTTGTA | 0.0176 ± 0.02
44 | ATAACAAC | 0.0625 ± 0.012
45 | CTCGGTGC | -0.163 ± 0.12
46 | TCCGATAA | -0.23 ± 0.14
47 | ATCACATG | 0.305 ± 0.021
48 | ATAACATC | 0.236 ± 0.034
49 | CATATAAC | 0.228 ± 0.076
50 | ATGTACTA | 0.258 ± 0.061

Row | Sequence | PBM 8-mer E-score
51 | GTTGTTTA | 0.247 ± 0.0077
52 | GATGCAGC | 0.0324 ± 0.041
53 | ATAGTTGA | 0.121 ± 0.077
54 | AAGGTCAT | -0.149 ± 0.0067
55 | ACCTCCAC | -0.105 ± 0.0033
56 | GAAACATC | -0.0525 ± 0.05
57 | ATGATAGG | 0.00318 ± 0.11
58 | ATTTTCAC | 0.0326 ± 0.0074
59 | CTCATGAA | 0.0567 ± 0.055
60 | AACATAAT | 0.285 ± 0.053
61 | ATTAACTA | 0.16 ± 0.003
62 | CTAAGGTC | -0.029 ± 0.12
63 | GCACGTTA | 0.113 ± 0.039
64 | AGTAATGG | 0.122 ± 0.043
65 | ATACTACA | 0.258 ± 0.033
66 | CAATATGG | 0.244 ± 0.044
67 | AAACTTGC | 0.267 ± 0.039
68 | AGCACCGA | -0.129 ± 0.026
69 | ACACCATC | 0.0694 ± 0.0049
70 | ATCTTAAT | 0.165 ± 0.044
71 | ATCCCCAT | 0.104 ± 0.064
72 | TTAACTAA | 0.248 ± 0.0099
73 | ATGGTCAG | 0.122 ± 0.043
74 | GCGATGCC | -0.221 ± 0.0047
75 | CGCATACA | 0.0225 ± 0.14

Row | Sequence | PBM 8-mer E-score
76 | TATGTCAA | 0.224 ± 0.067
77 | CAATTGGG | 0.136 ± 0.037
78 | GGCTTGTA | 0.22 ± 0.043
79 | AGACAATA | 0.268 ± 0.026
80 | CGGGTACA | -0.205 ± 0.03
81 | ATTGTCTC | -0.126 ± 0.07
82 | CATGCGCA | 0.109 ± 0.18
83 | CCAGAAAA | -0.0128 ± 0.11
84 | AATTTTCA | 0.146 ± 0.05
85 | CTTTTGTA | 0.0481 ± 0.15
86 | AGTAGAAT | 0.286 ± 0.011
87 | CCATTATC | 0.157 ± 0.04
88 | TGATGCCA | 0.033 ± 0.029
89 | CTAACCAA | -0.0414 ± 0.074
90 | ACTGCTTC | -0.0855 ± 0.012
91 | CAGTGGCA | -0.004 ± 0.031
92 | CTTAATGA | 0.0929 ± 0.029
93 | CGAACCTA | -0.123 ± 0.015
94 | AGTCTAAA | -0.14 ± 0.013
95 | AACATGCA | 0.205 ± 0.17
96 | TGATAAAA | 0.145 ± 0.017
97 | AATATATT | 0.2823 ± 0.0018
98 | ACAATAAG | 0.1254 ± 0.001
99 | CTTATCGA | 0.0942 ± 0.054
100 | ATCTTATC | 0.0505 ± 0.042

Row | Sequence | PBM 8-mer E-score
101 | CACACGTC | -0.0411 ± 0.069
102 | GGCTCAAC | -0.0877 ± 0.06
103 | AGTAACAA | 0.113 ± 0.089
104 | AACACGTG | 0.4615 ± 0.0029
105 | GCCCGGGA | -0.254 ± 0.03
106 | ACGCATAG | -0.0802 ± 0.035
107 | TGTTAACA | 0.2746 ± 0.0014
108 | GCCACCCC | -0.0325 ± 0.055
109 | ATAACAAT | 0.244 ± 0.022
110 | CATAAAAG | -0.0196 ± 0.1
111 | ATACTGTC | 0.183 ± 0.041
112 | AGCACATC | 0.0563 ± 0.062
113 | CATACAAA | 0.0246 ± 0.065
114 | ATGATGTA | 0.131 ± 0.049
115 | ATGCATTG | 0.165 ± 0.0071
116 | ATTAATCA | 0.259 ± 0.059
117 | ATTCTACG | 0.228 ± 0.01
118 | CAAGCGCA | 0.245 ± 0.058
119 | AAGCTGCT | -0.0983 ± 0.048
120 | GTCCAAAA | -0.0163 ± 0.058
121 | AGCACCAG | -0.0554 ± 0.022
122 | ACTAGCAC | 0.0515 ± 0.15
123 | ATCACGGA | -0.0223 ± 0.047
124 | ACATGTAA | 0.24 ± 0.04
125 | AGTAGAAC | 0.0268 ± 0.014

Row | Sequence | PBM 8-mer E-score
126 | TCGTGTCA | -0.0282 ± 0.02
127 | CCGCCGCC | -0.00332 ± 0.019
128 | ACGTGCAT | 0.195 ± 0.096
129 | GGCACCAA | 0.0196 ± 0.084
130 | CCCCAGGG | -0.293 ± 0.032
131 | CTCGCTTC | -0.0128 ± 0.0032
132 | AACACGCG | 0.213 ± 0.0048
133 | ATAATACA | 0.271 ± 0.0055
134 | AGTGTAAT | 0.114 ± 0.14
135 | CCACTTTC | 0.123 ± 0.028
136 | CCATAATC | 0.159 ± 0.019
137 | ACGTGGAA | 0.188 ± 0.014
138 | ACGTGGTG | 0.236 ± 0.017
139 | ATGGGGAC | 0.0501 ± 0.13
140 | GCACATGA | 0.151 ± 0.036
141 | AGTTAATA | 0.138 ± 0.027
142 | ACTATATG | 0.196 ± 0.0091
143 | GGTAAACC | -0.203 ± 0.077
144 | CAAAAGGC | 0.0445 ± 0.053
145 | CCTATTAA | 0.154 ± 0.024
146 | ATTGAAGA | 0.237 ± 0.023
147 | AGATGGGC | -0.0126 ± 0.1
148 | AATTGTAC | 0.22 ± 0.0078
149 | ATTTGGCA | -0.0164 ± 0.011
150 | CTGCCCGC | -0.0236 ± 0.011

Row | Sequence | PBM 8-mer E-score
151 | ATTGGGCC | 0.00386 ± 0.043
152 | AGCTACGC | 0.0669 ± 0.0082
153 | CATTACCC | 0.0244 ± 0.022
154 | TCCCATAA | 0.0959 ± 0.053
155 | ATTTAAAG | 0.0431 ± 0.059
156 | AGTTGCAG | 0.122 ± 0.058
157 | CCGTGGTA | -0.156 ± 0.15
158 | ATTACATC | 0.126 ± 0.094
159 | GCGTGCAC | 0.204 ± 0.017
160 | GCTGTATA | 0.25 ± 0.021
161 | ACGTGCCG | 0.0769 ± 0.0064
162 | AAATGTAC | 0.296 ± 0.052
163 | AAGAAGCT | -0.12 ± 0.0019
164 | ACTTTCCC | -0.0248 ± 0.091
165 | CGTAATTA | 0.133 ± 0.0041
166 | CATGCAAC | 0.281 ± 0.056
167 | AGTGTGTA | 0.0578 ± 0.047
168 | GGTTACTA | -0.067 ± 0.092
169 | CCACGTAC | 0.0687 ± 0.048
170 | CACGTGAC | 0.406 ± 0.011
171 | GAAAGGCC | -0.146 ± 0.053
172 | ATGTTAAC | 0.322 ± 0.023
